High-throughput results: PubChem BioAssay, National Center for Advancing Translational Sciences (NCATS)
In the library only some 10% were active in any assay of this set; here they are far more common.
HP1b chromo inh = blocks HP1-beta chromodomain binding to methylated histone tails. P83916. AlphaScreen HP1-beta / biotin-H3K9me3 peptide binding. Potency, µM (doses to about 114 µM), for inactives: at the highest dose activity change, negative = inhibition, actives largely listed as inhibitors. actives 0.56% (n = 390,000); also: potency is read from the fitted curve at half-maximal effect; nearly all actives have a fitted effect of over 70% in size
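AlphaScreen: HP1-beta (50 nM) preformed 30 min with biotin-H3(1-18)K9me3 peptide (50 nM) in PBS pH 7.4, 0.01% Tween-20. Compound added for 30 min at RT, then streptavidin donor/nickel chelate acceptor beads (10 ug/mL) for 30 min.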
JMJD2A Tudor = blocks the human JMJD2A Tudor domain | AlphaScreen JMJD2A-Tudor / H3K4me3 peptide binding | Potency, µM (titrated, usually from 114 µM), for inactives: top-dose activity change, negative = inhibition, hits mostly inhibitors | actives 4.4% (n = 390,000); also: potency is read from the fitted curve at half-maximal effect; % is scaled to controls: 0 for no effect and ±100 for the full control effect; nearly all actives have a fitted effect of over 50% in size
G9a inh = blocks human histone lysine methyltransferase G9a | Q96KQ7 | G9a H3K9 monomethylation, AlphaScreen, 2 h | Potency, µM (highest dose often 102 µM), without a hit: at the top dose activity, negative = inhibition, usual class: inhibitors | actives 8.8% (n = 350,000); also: potency is read from the fitted curve at half-maximal effect; % is scaled to controls: 0 for no effect and ±100 for the full control effect; nearly all actives have a fitted effect of over 75% in size
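Signal arises when biotinylated H3K9 peptide, once monomethylated, bridges streptavidin donor and antibody-captured acceptor beads. Enzyme at 20 nM was preincubated 15 min with test compounds; peptide 500 nM and SAM 20 uM then reacted for 2 h.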
CtBP-E1A inh = CtBP/E1A binding inhibition; actives 0.49% (n = 340,000); AlphaScreen GST-E1A/His-CtBP binding, 1536-well; active compounds read low; activity change, % (concentration not given with the values); in the data active = activity change below about -65%; inconclusive = mostly about -30% to -63%; also: % is scaled to controls: 0 for no effect and ±100 for the full control effect
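Homogeneous bead-based format: GST-tagged E1A captured on glutathione donor beads, His-tagged CtBP on nickel acceptor beads; compounds precede bead addition by 2 h at 37 °C.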
Six1-Eya2 blk = inhibitors of human Six1/Eya2 interaction. activity change, % (no concentration beside the values). AlphaScreen GST-Six1/His-Eya2 binding, biochemical; active compounds read low. actives 0.56% (n = 360,000). Q15475+O00167. AID 651725; in the data active = activity change below about -65%; inconclusive = mostly about -30% to -63%; also: % is scaled to controls: 0 for no effect and ±100 for the full control effect
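Compounds are tested against tagged Six1 and Eya2 proteins bridged by glutathione donor and nickel acceptor beads; after a one-hour incubation at 37 °C without light, AlphaScreen emission is recorded.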
BAZ2B block = blocks human BAZ2B | AlphaScreen BAZ2B-H3K14Ac peptide displacement | Potency, µM (series often up to 114 µM), inactives show top-dose activity change, negative = inhibition, hits mostly inhibitors | actives 4.4% (n = 360,000) | AID 504333; also: potency is read from the fitted curve at half-maximal effect; % is scaled to controls: 0 for no effect and ±100 for the full control effect; nearly all actives have a fitted effect of over 60% in size
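AlphaScreen displacement: compounds (up to 110uM) incubated 30 min at room temperature with a preformed 50 nM BAZ2B/50 nM biotinylated H3K14Ac peptide complex in PBS pH 7.4 with Tween-20. Donor and acceptor beads at 10 ug/mL final added, 20 min light-protected before reading.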
Active calls of the source: *; [ ] = dose if it differs, or a comment. Unless noted, calls follow the shape of the dose curve; as a rule, active = well fitted inhibition curve with a large enough effect; inconclusive = small, poorly fitted or top-dose-only effect; inactive = no such curve, though single readings can be large or run the other way.

O=C(N=C1SC2CS(=O)(=O)CC2N1c1ccc(Cl)cc1Cl)C1CC1 (stereo not given) was read as HP1b chromo inh 27%, JMJD2A Tudor -10%, G9a inh 79µM*, CtBP-E1A inh 2, Six1-Eya2 blk 2 and BAZ2B block -23%.
For O=C1c2cccc3cccc(c23)C(c2nc3ccccc3[nH]2)N1C1CC1 (stereo not given) the results were CtBP-E1A inh -4 and Six1-Eya2 blk 0.
Screening COc1ccc(CN2CCC2(C)C(=O)NCc2ccc3c(c2)OCO3)c2ccccc12 (stereo not given) returned CtBP-E1A inh -7 and Six1-Eya2 blk -15.
`CC(=O)Nc1ccc(NC(=O)C(C)Sc2n[nH]c(-c3ccc(C)cc3)n2)cc1` (stereo not given) gave HP1b chromo inh -3%, JMJD2A Tudor -24%, G9a inh 40µM*, CtBP-E1A inh 1, Six1-Eya2 blk -7 and BAZ2B block 10%.
Clc1ccccc1CN1CCN(c2ncccn2)CC1 was read as HP1b chromo inh inconclusive, JMJD2A Tudor 1µM*, G9a inh 32µM*, CtBP-E1A inh -4, Six1-Eya2 blk -4 and BAZ2B block inconclusive.
`COc1ccc(C2CC(=O)N(Cc3cccc(C)c3)c3c2c(C)nn3-c2nc(C)cc(C)n2)c(OC)c1` (stereo not given) gave HP1b chromo inh 39%, JMJD2A Tudor -13%, G9a inh -26%[59 µM] and BAZ2B block -36%.
Screening Cc1ccc(CSc2nnc(-c3ccc4c(c3)OCO4)o2)cc1 returned HP1b chromo inh 30%, JMJD2A Tudor 11%, G9a inh 5%[59 µM], CtBP-E1A inh 3, Six1-Eya2 blk 5 and BAZ2B block 10%.
CSc1ccc(C2Nc3cccc4cccc(c34)N2)cc1 was read as HP1b chromo inh 18µM*, JMJD2A Tudor 18µM*, G9a inh 23%[0.501 µM], Six1-Eya2 blk 10 and BAZ2B block 50µM*.
For O=C(NCCCN1CCN(c2ccccc2)CC1)c1sc2ncccc2c1-n1cccc1 the results were HP1b chromo inh -16%[57 µM], JMJD2A Tudor inconclusive, G9a inh -30%[59 µM] and BAZ2B block inconclusive.
Screening Cc1nn(CC(=O)NC2CC2)c(=O)c2cc3cc(F)ccc3n12 returned HP1b chromo inh 28%, JMJD2A Tudor -1%, G9a inh 1%[59 µM] and BAZ2B block 2%.
Screening O=C(CSc1nc2ccccc2n1CCc1ccccc1)c1ccc(O)c(O)c1 returned HP1b chromo inh 25µM*, JMJD2A Tudor 7.9µM*, CtBP-E1A inh -7, Six1-Eya2 blk inconclusive and BAZ2B block 2.5µM*.
`COc1ccc(N=C2C(=O)N3CCCc4cccc2c43)cc1` gave HP1b chromo inh 0%, JMJD2A Tudor -26%, G9a inh inconclusive, CtBP-E1A inh -1, Six1-Eya2 blk -4 and BAZ2B block inconclusive.
For Cc1cc(=O)[nH]c2nnc(SCc3ccc(F)cc3)n12 the results were HP1b chromo inh 17%, JMJD2A Tudor -14%, G9a inh -1%[59 µM] and BAZ2B block -2%.
`Clc1ccccc1Cn1c(/C=C/c2ccco2)nc2ccccc21` gave HP1b chromo inh inconclusive, JMJD2A Tudor inconclusive, G9a inh 10µM*, CtBP-E1A inh 17, Six1-Eya2 blk 2 and BAZ2B block inconclusive.
COc1cc(OC)c(C#N)c(S(=O)(=O)Cc2ccccc2)c1 was read as HP1b chromo inh 15%, JMJD2A Tudor -17%, G9a inh -6%[59 µM], CtBP-E1A inh 12, Six1-Eya2 blk 1 and BAZ2B block -39%.
`CCCCn1c(N)c(N(CCOC)C(=O)C2CCN(S(=O)(=O)c3ccc(C)c(C)c3)CC2)c(=O)[nH]c1=O` gave HP1b chromo inh 35%, JMJD2A Tudor -18%, G9a inh 50µM*, CtBP-E1A inh 0, Six1-Eya2 blk 8 and BAZ2B block -5%.
